The structures appear in SMILES notation. The list shows a part of the results. Values without a mark were called inactive. Activity calls are given as the source filed them.

The target of assay [1] is Inward rectifier potassium channel 2 (Mus musculus) (UniProt P35561). Nature of the assay: mouse Kir2.1 channel blockers, retest, confirmation, cell-based, FluxOR thallium flux, duplicate (AID 2032;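 active = Primary-screen hit whose thallium flux fell at least 3 control SD below untreated wells in both duplicates, with normal baseline fluorescence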). Particulars: Kir2.1-expressing cells, FluxOR thallium flux fluorescence, at 10 µM; hits give low values.
A short description of assay [2]: nonspecific thallium flux effects in parental HEK293 cells, confirmation, counter-screen for Kir2.1 inhibitor project, cell-based, FluxOR thallium flux, duplicate, single concentration (AID 2105;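 active = dye signal at least 3 control SD above or below untreated wells in both duplicates, raw fluorescence within 3, either direction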). The settings on record: FluxOR thallium flux fluorescence, at 10 µM; 0% = unstimulated blank wells. (In general: Counterscreens check selectivity or assay interference.)
In assay [3] the target is Voltage-gated inwardly rectifying potassium channel KCNH2 (Homo sapiens) (UniProt Q12809). Nature of the assay: hERG channel inhibition, counter-screen for Kir2.1 inhibitor project, cell-based, thallium flux (AID 2236).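 Also: host cells are CHO cells stably expressing hERG.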 Particulars: hERG-expressing cells, at 10 µM; hits give high values.
For assay [4], the target named is Potassium channel subfamily K member 9 (Homo sapiens) (UniProt Q9NPC2). In words: KCNK9 channel inhibition, selectivity assay for Kir2.1 inhibitor project, cell-based (AID 2329). Particulars: KCNK9-expressing cells, ion flux inhibition, at 10 µM; hits give high values.
The target in assay [5] is Inward rectifier potassium channel 2 (Mus musculus) (UniProt P35561). In words: mouse Kir2.1 channel blockers, Kir2.1 inhibitor project, cell-based, secondary, automated electrophysiology (AID 463252). The settings on record: Kir2.1 cells, automated patch-clamp current inhibition, at 25 µM; hits give high values.
A short description of assay [6]: parental HEK293 membrane potential modulation, confirmation, counter-screen for TRPC6 modulator project, cell-based (AID 488924;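 active = membrane potential signal moves up or down beyond 5 SD from buffer-only wells, on both duplicate plates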). Particulars: parental HEK293, membrane potential dye fluorescence; at 10 µM.
Assay [7] is described as follows: modulation of acetylcholine-evoked membrane potential, parental HEK293, confirmation, counter-screen for TRPC6 modulator project, cell-based, second counter-screen, membrane potential dye (AID 488926;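 active = membrane potential signal drops by more than 5 SD from the mean control signal, in both duplicate plates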). Particulars: parental HEK293, membrane potential dye fluorescence; at 10 µM; after compound, maximal acetylcholine stimulation.
For assay [8], the system named is Transient receptor potential cation channel subfamily C member 4 (mouse). In words: TRPC4 modulation by TRPC6 hit compounds, confirmation, selectivity assay for TRPC6 modulator project, cell-based, HEK293 TRPC4/mu-opioid, membrane potential dye, mouse (AID 488927;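 active = membrane potential signal moved up or down beyond 5 SD of buffer control wells, in both duplicate plates, actives on both sides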;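 also: plate controls were assay buffer wells for no effect and DAMGO maximal-effect wells for full effect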). Particulars: membrane potential fluorescence, at 10 µM.
Assay [9] concerns TRPC4 (transient receptor potential cation channel C4), mouse. In words: TRPC4 inhibition by TRPC6 hit compounds, confirmation, selectivity assay for TRPC6 modulator project, cell-based, second screen, HEK293 TRPC4/mu-opioid, membrane potential dye (AID 488928;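 active = drop in membrane potential signal beyond 5 SD of the control wells in both duplicate plates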;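 also: TRPC4 counter screen for TRPC6 hits run under conditions tuned for TRPC6 not TRPC4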). Particulars: membrane potential dye fluorescence, at 10 µM, stimulated with maximal-effect DAMGO; hits give high values.

In assay [10] the target is Short transient receptor potential channel 6 (Mus musculus) (UniProt Q61143). In words: mouse TRPC6 channel inhibitors, confirmation, HEK293 cells, membrane potential dye, duplicate (AID 488960;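 active = fluorescence ratio falls more than 5 SD below the full-stimulation control mean, in both duplicate runs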;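 as to inhibition: integrated fluorescence ratio of peak minus minimum over baseline after agonist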). The settings on record: ACh-evoked depolarization, at 10 µM; hits give high values.
Assay [11] shares this target. In words: mouse TRPC6 channel activators, confirmation, HEK293 cells, membrane potential dye, duplicate (AID 488961;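 active = ratio signal rise beyond 5 SD above unstimulated control wells' mean, seen in both duplicate runs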;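 as to activation: plate controls were buffer EC0 wells for no effect and acetylcholine ECmax response for full effect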). Particulars: HEK293-TRPC6 membrane potential dye fluorescence, FDSS, at 10 µM; hits give high values.
Assay [12] in a line: nonspecific thallium flux increase in parental CHO-K1, confirmation, counter-screen for KCNQ2 potentiator project, cell-based, FluxOR thallium flux, duplicate (AID 2282;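 active = signal rise of at least 3 SD above the untreated control mean, in both duplicate wells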;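 also: counter screen of KCNQ2 potentiator hits so any rise reflects channel-independent effects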). Particulars: parental CHO-K1 cells, FluxOR thallium flux fluorescence; at 10 µM; hits give high values; zero = vehicle mean+3SD, 100% = vehicle-minus-blank window.
For assay [13], the target named is Potassium voltage-gated channel subfamily KQT member 1 (Homo sapiens) (UniProt P51787). Nature of the assay: human KCNQ1 channel potentiation off-target, confirmation, selectivity assay for KCNQ2 potentiator project, cell-based, CHO, FluxOR thallium flux (AID 2283;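 active = fluorescence ratio rise of at least 3 SD of vehicle wells above their mean, in both replicate wells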;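 also: 0% = vehicle mean plus 3 SD and 100% = vehicle minus unstimulated blank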). Particulars: CHO KCNQ1 stable, FluxOR thallium flux fluorescence; at 10 µM; hits give high values; beyond 3SD, as % of vehicle-control signal.

In assay [14] the target is Potassium voltage-gated channel subfamily KQT member 2 (Rattus norvegicus) (UniProt O88943). Nature of the assay: rat KCNQ2 channel potentiators, confirmation, cell-based, CHO, FluxOR thallium flux, duplicate (AID 2287;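 active = fluorescence ratio rising 3 SD or more over the vehicle control mean in both replicates, plus primary screen hit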;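 also: peak minus minimum thallium fluorescence divided by baseline after K/Tl stimulus; 0% = vehicle mean plus 3 SD and 100% = vehicle minus unstimulated blank difference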). Particulars: CHO-KCNQ2 cells, FluxOR thallium flux fluorescence; at 10 µM; hits give high values.
The target in assay [15] is Inward rectifier potassium channel 2 (Mus musculus) (UniProt P35561). In words: PubChem AID 2345.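 Also: 0% = vehicle mean plus 3 SD and 100% = vehicle minus no-stimulus blank window.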 Particulars: HEK293 Kir2.1, FluxOR thallium flux fluorescence; at 10 µM; hits give high values.
Assay [16] concerns the target Potassium voltage-gated channel subfamily KQT member 2 (Rattus norvegicus) (UniProt O88943). Nature of the assay: potentiators of retigabine-insensitive KCNQ2 W236L, mechanism study for KCNQ2 potentiator project, cell-based, rat KCNQ2 W236L, CHO, automated patch clamp (AID 2558;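 active = current increase at least 3 SD of the untreated controls above them in both duplicate recordings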). The settings on record: at 25 µM; outcome: automated patch clamp current. On the technique in general: Patch clamp records ionic current or voltage across a cell membrane.

Short transient receptor potential channel 6 (Mus musculus), sequence (Q61143 whole entry, looked up): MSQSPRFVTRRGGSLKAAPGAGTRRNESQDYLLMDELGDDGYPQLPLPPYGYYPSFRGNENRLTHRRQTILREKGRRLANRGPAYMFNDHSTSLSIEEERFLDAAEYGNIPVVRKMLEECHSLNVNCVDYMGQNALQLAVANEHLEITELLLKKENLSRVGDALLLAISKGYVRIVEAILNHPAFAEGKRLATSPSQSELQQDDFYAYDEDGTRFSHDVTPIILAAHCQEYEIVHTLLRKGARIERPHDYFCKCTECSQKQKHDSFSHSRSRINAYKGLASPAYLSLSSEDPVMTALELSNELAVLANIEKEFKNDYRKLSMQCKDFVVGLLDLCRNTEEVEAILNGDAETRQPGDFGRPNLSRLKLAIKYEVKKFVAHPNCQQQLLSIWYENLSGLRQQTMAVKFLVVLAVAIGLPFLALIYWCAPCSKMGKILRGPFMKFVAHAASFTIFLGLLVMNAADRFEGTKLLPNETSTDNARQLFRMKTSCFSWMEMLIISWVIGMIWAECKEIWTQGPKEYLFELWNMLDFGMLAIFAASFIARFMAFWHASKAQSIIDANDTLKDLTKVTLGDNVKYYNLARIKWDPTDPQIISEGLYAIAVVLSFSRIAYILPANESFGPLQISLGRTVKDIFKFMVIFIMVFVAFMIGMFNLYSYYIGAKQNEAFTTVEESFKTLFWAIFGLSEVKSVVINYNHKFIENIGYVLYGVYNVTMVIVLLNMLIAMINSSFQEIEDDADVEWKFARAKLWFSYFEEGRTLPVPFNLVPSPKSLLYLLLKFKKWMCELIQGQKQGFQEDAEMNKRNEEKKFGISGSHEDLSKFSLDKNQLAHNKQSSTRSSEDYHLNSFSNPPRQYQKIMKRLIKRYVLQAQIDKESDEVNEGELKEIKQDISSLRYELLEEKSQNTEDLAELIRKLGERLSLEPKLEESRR
Inward rectifier potassium channel 2 (Mus musculus), sequence (P35561 whole entry, looked up): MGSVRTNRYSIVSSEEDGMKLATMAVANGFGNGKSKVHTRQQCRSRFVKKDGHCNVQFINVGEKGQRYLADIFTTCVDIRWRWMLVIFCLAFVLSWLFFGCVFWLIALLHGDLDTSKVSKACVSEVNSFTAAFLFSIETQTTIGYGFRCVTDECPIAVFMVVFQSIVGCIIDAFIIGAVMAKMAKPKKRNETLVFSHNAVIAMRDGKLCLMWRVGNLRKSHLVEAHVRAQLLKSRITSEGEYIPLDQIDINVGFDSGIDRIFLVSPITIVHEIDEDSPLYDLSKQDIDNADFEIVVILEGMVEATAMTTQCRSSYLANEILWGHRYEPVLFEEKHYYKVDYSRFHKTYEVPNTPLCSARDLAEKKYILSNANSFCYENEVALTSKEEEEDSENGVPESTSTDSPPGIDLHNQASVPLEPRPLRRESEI
Potassium voltage-gated channel subfamily KQT member 1 (Homo sapiens), sequence (P51787 whole entry, looked up): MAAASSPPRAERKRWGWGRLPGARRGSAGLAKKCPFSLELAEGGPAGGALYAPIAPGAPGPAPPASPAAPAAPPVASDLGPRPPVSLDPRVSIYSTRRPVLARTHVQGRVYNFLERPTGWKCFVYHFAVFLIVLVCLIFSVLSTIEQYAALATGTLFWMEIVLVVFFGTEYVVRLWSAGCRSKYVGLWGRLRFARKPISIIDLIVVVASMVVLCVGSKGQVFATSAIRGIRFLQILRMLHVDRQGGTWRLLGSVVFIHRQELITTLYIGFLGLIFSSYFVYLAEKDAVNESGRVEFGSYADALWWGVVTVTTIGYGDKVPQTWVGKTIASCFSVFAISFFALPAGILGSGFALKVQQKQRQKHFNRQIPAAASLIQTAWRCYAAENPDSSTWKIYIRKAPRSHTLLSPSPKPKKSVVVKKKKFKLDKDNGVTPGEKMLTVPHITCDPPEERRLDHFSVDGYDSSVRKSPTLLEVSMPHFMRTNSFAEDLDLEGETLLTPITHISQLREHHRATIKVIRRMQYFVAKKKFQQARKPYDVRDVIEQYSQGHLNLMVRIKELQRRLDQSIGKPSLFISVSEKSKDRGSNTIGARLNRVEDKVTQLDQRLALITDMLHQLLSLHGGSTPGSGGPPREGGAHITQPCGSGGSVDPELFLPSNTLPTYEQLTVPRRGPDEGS
Voltage-gated inwardly rectifying potassium channel KCNH2 (Homo sapiens), sequence (Q12809 whole entry, looked up): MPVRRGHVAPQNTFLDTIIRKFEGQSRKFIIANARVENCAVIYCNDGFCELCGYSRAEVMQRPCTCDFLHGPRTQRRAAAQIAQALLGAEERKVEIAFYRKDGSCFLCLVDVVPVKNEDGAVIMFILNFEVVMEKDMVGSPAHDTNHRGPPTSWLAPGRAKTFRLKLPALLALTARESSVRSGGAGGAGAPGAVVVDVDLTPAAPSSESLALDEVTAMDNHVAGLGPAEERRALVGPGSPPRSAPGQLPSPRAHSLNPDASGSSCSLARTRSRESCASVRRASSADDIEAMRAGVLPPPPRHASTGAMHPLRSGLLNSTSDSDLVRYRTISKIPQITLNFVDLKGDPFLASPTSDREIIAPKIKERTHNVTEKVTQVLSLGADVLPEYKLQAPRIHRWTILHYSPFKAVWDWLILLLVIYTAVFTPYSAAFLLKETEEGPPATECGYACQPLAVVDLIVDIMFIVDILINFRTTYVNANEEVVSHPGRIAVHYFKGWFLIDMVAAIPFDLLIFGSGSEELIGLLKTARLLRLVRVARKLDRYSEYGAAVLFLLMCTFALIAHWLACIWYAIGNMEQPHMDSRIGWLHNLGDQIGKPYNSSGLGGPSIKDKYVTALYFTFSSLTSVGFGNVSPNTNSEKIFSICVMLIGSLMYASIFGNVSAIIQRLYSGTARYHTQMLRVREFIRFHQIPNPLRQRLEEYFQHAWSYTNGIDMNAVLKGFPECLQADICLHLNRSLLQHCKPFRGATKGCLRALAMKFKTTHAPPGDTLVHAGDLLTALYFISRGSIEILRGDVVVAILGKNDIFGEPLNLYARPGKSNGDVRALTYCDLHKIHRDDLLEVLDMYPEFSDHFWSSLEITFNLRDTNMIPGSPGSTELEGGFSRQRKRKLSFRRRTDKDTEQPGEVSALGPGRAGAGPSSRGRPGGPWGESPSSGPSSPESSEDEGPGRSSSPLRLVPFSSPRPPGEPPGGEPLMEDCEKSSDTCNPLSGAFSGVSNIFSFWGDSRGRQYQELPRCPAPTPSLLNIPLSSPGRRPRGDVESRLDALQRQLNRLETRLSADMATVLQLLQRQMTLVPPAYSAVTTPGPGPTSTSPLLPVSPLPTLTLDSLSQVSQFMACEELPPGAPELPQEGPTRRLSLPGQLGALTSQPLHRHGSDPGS

One may read the inhibition as the share of the control response that was lost under treatment. Regarding `O=C(NCCc1c[nH]c2ccccc12)C1CCN(Cc2ccc(Br)cc2)CC1`, the Tl flux remaining, % of negative control (hits give low values) in [1] is 62% (active). The outcome in [2], in assay [4], in assay [5], in assay [6], in assay [7] and in assay [10] was inactive. For the same compound, the result in [11] was inactive. The inhibition is 61% (active) in [3] and 58% (active) in [9]. Further, the percent change from control (negative = decrease, positive = increase) in assay [8] is 11% (active).
Take `CC(NCc1ccccc1OC1CCCC1)c1ccccc1` (stereo unspecified): the Tl flux remaining, % of negative control (hits give low values) in [1] is 23.5% (active). Besides, the result in assay [2], in assay [3], in assay [4] and in assay [7] was inactive. The inhibition is 23.4% (active) in assay [5], 79.5% (active) in [9] and 83% (active) in [10]. In addition, the membrane potential signal change in [6] is 416% (active). The percent change from control (negative = decrease, positive = increase) in [8] is 114% (active). For the same compound, the activation in assay [11] was 122% (active).
With `CCC(=O)OCc1c(C(F)(F)F)nn(C)c1Oc1cccc(C(F)(F)F)c1`, the outcome in assay [1] and in assay [2] was inactive.
In the case of `Cc1ccc(-n2nc3c(c2NC(=O)CCC2CCCCC2)CS(=O)C3)cc1` (stereo unspecified), the outcome in assay [1], in assay [2] and in assay [16] was inactive. In [12], the activity increase over 3SD of controls was 7.4% (active). Moreover, the activation over 3SD threshold in assay [13] was 30.1% (active). Also, the potentiation, less the hit threshold in assay [14] was 27.6% (active). In addition, in assay [15], the activity over 3SD threshold is -35.2%.
`COc1cc(CNCc2ccc(OC)c3ccccc23)cc(OC)c1OC`: the Tl flux remaining, % of negative control (hits give low values) in assay [1] is 51% (active). Moreover, the outcome in assay [2] was inactive.
As for `Clc1cccc(Cl)c1OCCOCCNCc1ccccc1`, in [1], the Tl flux remaining, % of negative control (hits give low values) is 33% (active). Further, the result in [2], in assay [3] and in [4] was inactive. In [5], the inhibition was 69.6% (active).
Regarding `CC(C)(c1ccccc1)c1ccc(OCCN)cc1`, the Tl flux remaining, % of negative control (hits give low values) in assay [1] was 30.5% (active). The outcome in [2], in assay [3] and in assay [4] was inactive. Further, the inhibition in assay [5] was 36.1% (active).
For the compound `CCCc1cc(=O)[nH]c(SCC(=O)c2cc(C)n(CCC)c2C)n1`, the Tl flux remaining, % of negative control (hits give low values) in [1] was 60% (active). Also, the result in assay [2], in assay [3] and in [4] was inactive. Besides, the inhibition in assay [5] was 30.9% (active).
Regarding `Cc1cc(C)nc(SCc2nnc(SCC(=O)OC3CCCCC3)o2)n1`, the Tl flux remaining, % of negative control (hits give low values) in assay [1] was 28% (active). The outcome in [2], in assay [3] and in assay [4] was inactive. In assay [5], the inhibition was 82.2% (active).
For `CCc1ccccc1NC(=O)[C@@H]1CCC(=O)N1C1OC(=O)c2c1ccc(OC)c2OC` (stereo partly specified), the compound was called inactive in assay [1] and in assay [2]. For the same compound, the activity increase over 3SD of controls in [12] is 82.8% (active). In addition, the activation over 3SD threshold in [13] was 55% (active). Also, in assay [14], the potentiation, less the hit threshold was -19.6%. Also, the activity over 3SD threshold in assay [15] is -22%.
Regarding `Cc1nnc(SCc2ccc(C(=O)c3ccc(Cl)cc3)o2)n1-c1ccccc1`, the Tl flux remaining, % of negative control (hits give low values) in [1] is 66% (active). In addition, the result in [2], in assay [3], in [4], in assay [7] and in assay [9] was inactive. In addition, the inhibition in assay [5] is 19% (active); in assay [10], 62% (active). Moreover, in assay [6], the membrane potential signal change is 116% (active). In addition, the percent change from control (negative = decrease, positive = increase) in assay [8] is 23.5% (active).
Regarding `CCCCOC(=O)Cn1c(=O)n(CC(=O)OCCCC)c2cc(C)ccc21`, the compound was classed as inactive in assay [1] and in assay [2].
In the case of `CC(C)Cc1nnc(NC(=O)CCc2ccccc2)s1`, the compound was called inactive in assay [1] and in assay [2]. The activity increase over 3SD of controls in assay [12] is 45% (active). In addition, the activation over 3SD threshold in [13] is -19.5%. Moreover, the potentiation, less the hit threshold in assay [14] is -14.9%. The activity over 3SD threshold in [15] is -23.2%.
For `Cc1ccccc1C(=O)NCCN=C1NS(=O)(=O)c2ccccc21`, the outcome in assay [1], in assay [2], in [3], in assay [4] and in [5] was inactive.
As for `CC(NC(=O)Nc1cccc([N+](=O)[O-])c1)c1ccc2c(c1)OCO2` (stereo unspecified), the outcome in assay [1], in [2] and in [16] was inactive. In addition, the activity increase over 3SD of controls in assay [12] was 19.3% (active). Besides, the activation over 3SD threshold in [13] is 80% (active). In addition, the potentiation, less the hit threshold in assay [14] was 30.7% (active). Also, in assay [15], the activity over 3SD threshold is -29.4%.
Turning to `S=C(Nc1ccc(Br)cc1)NC1CCN(Cc2ccccc2)CC1`, in [1], the Tl flux remaining, % of negative control (hits give low values) is 48% (active). In addition, the outcome in assay [2] and in assay [4] was inactive. Moreover, the inhibition in [3] is 49% (active); in [5], 4.2% (active).
Consider `COc1ccc(C(O)(C2CCCCC2)C(CN2CCCC2)c2ccccc2)cc1` (stereo unspecified), for which the Tl flux remaining, % of negative control (hits give low values) in assay [1] is 49% (active). In addition, the outcome in assay [2], in assay [3], in assay [4] and in assay [5] was inactive.
Take `Cc1cc2cc3c(cc2nc1SCC(=O)Nc1c(C)cccc1C)CCC3`: the compound was called inactive in assay [1] and in assay [2]. Moreover, in [12], the activity increase over 3SD of controls was 20.3% (active). The activation over 3SD threshold in assay [13] is 6.2% (active). The potentiation, less the hit threshold in [14] was -22.8%. In [15], the activity over 3SD threshold was -19.1%.
For `O=C(/C=C/Sc1ncn[nH]1)c1ccc(Cl)cc1`, the result in assay [1] and in assay [2] was inactive. For the same compound, the activity increase over 3SD of controls in [12] is -4%. For the same compound, the activation over 3SD threshold in [13] was 0.3% (active). The potentiation, less the hit threshold in [14] is -17.8%. Also, in [15], the activity over 3SD threshold is -56.5%.

Source of the values: PubChem BioAssay.
